Measured values reported in PubChem BioAssay AID1159580 (chemical genetic matrix, 2015).
Values joined by “and” are separate entries in the source; they are usually repeats but may differ in a detail not shown here. Identical values can stand only once. The campaign covered roughly 5,500 compounds. About 2,000 (36%) were called active. About 18% were inconclusive and are not listed. Rule as the data show it: active = normalized growth mostly below about 0.91 (no sharp cut-off); inconclusive = no clear call, values can overlap the other calls; inactive = mostly above about 0.92. The list shows a part of the results.

Test: chemical genetic growth profiling, strain panel (AID 1159580);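 also: tested at 20 µM; growth read once vehicle control cultures reached saturation at 30 °C; 1 = growth at the plate median or of vehicle wells; lower values mean less growth of the strain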
Settings: growth OD

Measured: normalized growth

CCOc1ccc(/C=C(\C)[N+](=O)[O-])cc1OC
active: S. cerevisiae deletion strains, locus YAL013W, strain DEP1, stronger effect = lower value 0.525 | S. cerevisiae deletion strains, locus YBR229C, strain ROT2, stronger effect = lower value 0.25 | S. cerevisiae deletion strains, locus YDL101C, strain DUN1, stronger effect = lower value 0.426 | S. cerevisiae deletion strains, locus YDL134C, strain PPH21, stronger effect = lower value 0.106 | S. cerevisiae deletion strains, locus YDL214C, strain PRR2, stronger effect = lower value 0.471 | S. cerevisiae deletion strains, locus YDR477W, strain SNF1, stronger effect = lower value 0.516 | S. cerevisiae deletion strains, locus YEL061C, strain CIN8, stronger effect = lower value 0.22 | S. cerevisiae deletion strains, locus YER123W, strain YCK3, stronger effect = lower value 0.232 | S. cerevisiae deletion strains, locus YER133W, strain GLC7, stronger effect = lower value 0.482 | S. cerevisiae deletion strains, locus YFR019W, strain FAB1, stronger effect = lower value 0.284 | S. cerevisiae deletion strains, locus YGR040W, strain KSS1, stronger effect = lower value 0.478 | S. cerevisiae deletion strains, locus YGR052W, strain FMP48, stronger effect = lower value 0.382 | S. cerevisiae deletion strains, locus YGR078C, strain PAC10, stronger effect = lower value 0.437 | S. cerevisiae deletion strains, locus YGR092W, strain DBF2, stronger effect = lower value 0.226 | S. cerevisiae deletion strains, locus YHR030C, strain SLT2, stronger effect = lower value 0.0845 and 0.197 | S. cerevisiae deletion strains, locus YHR079C, strain IRE1, stronger effect = lower value 0.313 | S. cerevisiae deletion strains, locus YHR082C, strain KSP1, stronger effect = lower value 0.429 | S. cerevisiae deletion strains, locus YHR087W, strain rtc3, stronger effect = lower value 0.401 | S. cerevisiae deletion strains, locus YHR205W, strain SCH9, stronger effect = lower value 0.57 | S. cerevisiae deletion strains, locus YJL095W, strain BCK1, stronger effect = lower value 0.269 | S. cerevisiae deletion strains, locus YJL157C, strain FAR1, stronger effect = lower value 0.46 | S. cerevisiae deletion strains, locus YJL187C, strain SWE1, stronger effect = lower value 0.434 | S. cerevisiae deletion strains, locus YJR043C, strain POL32, stronger effect = lower value 0.602 | S. cerevisiae deletion strains, locus YJR066W, strain TOR1 (second series), stronger effect = lower value 0.126 | S. cerevisiae deletion strains, locus YJR066W, strain TOR1, stronger effect = lower value 0.257 | S. cerevisiae deletion strains, locus YJR075W, strain HOC1, stronger effect = lower value 0.178 | S. cerevisiae deletion strains, locus YKL048C, strain ELM1, stronger effect = lower value 0.534 | S. cerevisiae deletion strains, locus YKL067W, strain YNK1, stronger effect = lower value 0.458 | S. cerevisiae deletion strains, locus YKL101W, strain HSL1, stronger effect = lower value 0.393 | S. cerevisiae deletion strains, locus YKL203C, strain TOR2, stronger effect = lower value 0.489 | S. cerevisiae deletion strains, locus YLR039C, strain RIC1, stronger effect = lower value 0.285 | S. cerevisiae deletion strains, locus YLR058C, strain SHM2 (second series), stronger effect = lower value 0.651 | S. cerevisiae deletion strains, locus YLR085C, strain ARP6, stronger effect = lower value 0.163 | S. cerevisiae deletion strains, locus YLR113W, strain HOG1, stronger effect = lower value 0.203 | S. cerevisiae deletion strains, locus YLR133W, strain CKI1, stronger effect = lower value 0.547 | S. cerevisiae deletion strains, locus YLR262C, strain YPT6, stronger effect = lower value 0.283 | S. cerevisiae deletion strains, locus YLR403W, strain SFP1, stronger effect = lower value 0.497 | S. cerevisiae deletion strains, locus YML070W, strain DAK1, stronger effect = lower value 0.295 | S. cerevisiae deletion strains, locus YML094W, strain GIM5, stronger effect = lower value 0.145 | S. cerevisiae deletion strains, locus YMR205C, strain PFK2 (second series), stronger effect = lower value 0.554 | S. cerevisiae deletion strains, locus YMR219W, strain ESC1, stronger effect = lower value 0.285 | S. cerevisiae deletion strains, locus YMR263W, strain SAP30, stronger effect = lower value 0.463 | S. cerevisiae deletion strains, locus YNL020C, strain ARK1, stronger effect = lower value 0.528 | S. cerevisiae deletion strains, locus YNL153C, strain GIM3, stronger effect = lower value 0.171 | S. cerevisiae deletion strains, locus YNL183C, strain NPR1, stronger effect = lower value 0.359 | S. cerevisiae deletion strains, locus YNL298W, strain CLA4 (second series), stronger effect = lower value 0.204 | S. cerevisiae deletion strains, locus YNL307C, strain MCK1 (second series), stronger effect = lower value 0.364 | S. cerevisiae deletion strains, locus YNL322C, strain KRE1, stronger effect = lower value 0.873 | S. cerevisiae deletion strains, locus YNR030W, strain Alg12, stronger effect = lower value 0.0808 | S. cerevisiae deletion strains, locus YOL006C, strain TOP1, stronger effect = lower value 0.0719 | S. cerevisiae deletion strains, locus YOL136C, strain PFK27, stronger effect = lower value 0.374 | S. cerevisiae deletion strains, locus YOR061W, strain CKA2, stronger effect = lower value 0.571 | S. cerevisiae deletion strains, locus YOR119C, strain RIO1, stronger effect = lower value 0.444 | S. cerevisiae deletion strains, locus YOR231W, strain MKK1, stronger effect = lower value 0.289 | S. cerevisiae deletion strains, locus YPL031C, strain PHO85, stronger effect = lower value 0.409 | S. cerevisiae deletion strains, locus YPL055C, strain LGE1, stronger effect = lower value 0.86 | S. cerevisiae deletion strains, locus YPL153C, strain RAD53, stronger effect = lower value 0.318 | S. cerevisiae deletion strains, locus YPL204W, strain HRR25, stronger effect = lower value 0.431 | S. cerevisiae deletion strains, locus YPL241C, strain CIN2, stronger effect = lower value 0.0938 | S. cerevisiae deletion strains, locus YPL256C, strain CLN2, stronger effect = lower value 0.266 | S. cerevisiae deletion strains, locus YPR135W, strain CTF4, stronger effect = lower value 0.233 | S. cerevisiae strains, strain wild type, stronger effect = lower value 0.0825
inactive: S. cerevisiae deletion strains, locus YAR019C, strain CDC15, stronger effect = lower value 0.976 | S. cerevisiae deletion strains, locus YBL105C, strain PKC1, stronger effect = lower value 0.975 | S. cerevisiae deletion strains, locus YBR135W, strain CKS1, stronger effect = lower value 0.97 | S. cerevisiae deletion strains, locus YBR136W, strain MEC1, stronger effect = lower value 0.973 | S. cerevisiae deletion strains, locus YBR160W, strain CDC28, stronger effect = lower value 0.971 | S. cerevisiae deletion strains, locus YDL017W, strain CDC7, stronger effect = lower value 0.97 | S. cerevisiae deletion strains, locus YDL028C, strain MPS1, stronger effect = lower value 0.973 | S. cerevisiae deletion strains, locus YDL108W, strain KIN28, stronger effect = lower value 0.979 | S. cerevisiae deletion strains, locus YDL132W, strain cdc53, stronger effect = lower value 0.991 | S. cerevisiae deletion strains, locus YDR052C, strain DBF4, stronger effect = lower value 0.984 | S. cerevisiae deletion strains, locus YDR054C, strain cdc34, stronger effect = lower value 0.978 | S. cerevisiae deletion strains, locus YDR226W, strain ADK1, stronger effect = lower value 0.97 | S. cerevisiae deletion strains, locus YFL009W, strain cdc4, stronger effect = lower value 0.98 | S. cerevisiae deletion strains, locus YFL029C, strain CAK1, stronger effect = lower value 0.97 | S. cerevisiae deletion strains, locus YFR003C, strain YPI1, stronger effect = lower value 0.978 | S. cerevisiae deletion strains, locus YFR028C, strain CDC14, stronger effect = lower value 0.974 | S. cerevisiae deletion strains, locus YIL147C, strain SLN1, stronger effect = lower value 0.973 | S. cerevisiae deletion strains, locus YJL128C, strain PBS2, stronger effect = lower value 0.964 | S. cerevisiae deletion strains, locus YJR016C, strain ILV3, stronger effect = lower value 0.985 | S. cerevisiae deletion strains, locus YKL193C, strain SDS22, stronger effect = lower value 0.973 | S. cerevisiae deletion strains, locus YMR001C, strain CDC5, stronger effect = lower value 0.967 | S. cerevisiae deletion strains, locus YMR277W, strain FCP1, stronger effect = lower value 0.973 | S. cerevisiae deletion strains, locus YNL006W, strain LST8, stronger effect = lower value 0.976 | S. cerevisiae deletion strains, locus YNL161W, strain CBK1, stronger effect = lower value 0.961 | S. cerevisiae deletion strains, locus YNL207W, strain RIO2, stronger effect = lower value 0.977 | S. cerevisiae deletion strains, locus YNL222W, strain SSU72, stronger effect = lower value 0.976 | S. cerevisiae deletion strains, locus YOL078W, strain AVO1, stronger effect = lower value 0.98 | S. cerevisiae deletion strains, locus YOR329C, strain SCD5, stronger effect = lower value 0.965 | S. cerevisiae deletion strains, locus YPL209C, strain IPL1, stronger effect = lower value 0.968 | S. cerevisiae deletion strains, locus YPR025C, strain CCL1, stronger effect = lower value 0.969 | S. cerevisiae deletion strains, locus YPR106W, strain ISR1, stronger effect = lower value 0.972 | S. cerevisiae deletion strains, locus YPR111W, strain DBF20, stronger effect = lower value 0.978 | S. cerevisiae deletion strains, strain NNK1, stronger effect = lower value 0.975 | S. cerevisiae deletion strains, strain TSCII, stronger effect = lower value 0.977
